# Laboratory results: paper PMC7826789 (International Journal of Molecular Sciences, 2021)
# Tests used:
# Settings in all cases: Compound Concentration (nM):1000
# TXK = tested on: TXK
# [1] = tested on: TYK2(JH1domain-catalytic)
# [2] = tested on: TYK2(JH2domain-pseudokinase)
# TYRO3 = tested on: TYRO3
# ULK1 = tested on: ULK1
# ULK2 = tested on: ULK2
# ULK3 = tested on: ULK3
# VEGFR2 = tested on: T1, VEGFR2
# T1 construct: gene KDR
# VPS34 = tested on: T2, VPS34
# T2 construct: gene PIK3C3
# VRK2 = tested on: VRK2
# 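Note: KINOMEscan scanMAX binding as percent activity remaining versus control; lower means stronger binding.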
Structure (SMILES),Percent Control (TXK),Percent Control [1],Percent Control [2],Percent Control (TYRO3),Percent Control (ULK1),Percent Control (ULK2),Percent Control (ULK3),Percent Control (VEGFR2),Percent Control (VPS34),Percent Control (VRK2)
CN(C)CCNC(=O)Nc1ccc(N(C)c2ccnc(Nc3ccc(CS(C)(=O)=O)cc3)n2)cc1.Cl [GW830900A],61%,35%,49%,85%,94%,97%,80%,21%,77%,100%
Cl.c1ccc(Cc2nc3ccc(Nc4ncnc5ccccc45)cc3[nH]2)cc1 [GR269666A],100%,100%,100%,90%,67%,100%,93%,72%,100%,100%
COc1cccc(-c2c[nH]c3c(N/N=C/c4ccncc4)ncnc23)c1 [GW814408X],100%,19%,0.1%,100%,100%,91%,68%,61%,65%,100%
NS(=O)(=O)c1ccc(N/N=C2\C(=O)Nc3ccc(Cl)cc32)cc1 [GW280670X],100%,98%,100%,100%,100%,100%,100%,52%,100%,100%
CCn1c(-c2nonc2N)nc2c(C#CC(C)(C)O)nc(OCCNC)cc21.Cl [GSK949675],100%,95%,95%,100%,88%,100%,94%,83%,100%,67%
Cl.O=C(Nc1ccc(Oc2ccc3[nH]c(NC(=O)c4ccco4)nc3c2)cc1)Nc1cc(C(F)(F)F)ccc1F [GW683134A],80%,100%,100%,71%,100%,89%,62%,20%,100%,100%
CC1=C(C(=O)Nc2ccc3[nH]ncc3c2)C(c2ccc(Cl)c(Cl)c2)CC(=O)N1 (centres unmarked) [GSK299115A],100%,14%,100%,89%,81%,72%,87%,92%,83%,72%
NS(=O)(=O)c1ccc(N/N=C2\C(=O)Nc3ccc(-c4cnco4)cc32)cc1 [GW276655],76%,24%,37%,40%,84%,82%,40%,71%,92%,89%
CCc1ccc(Oc2nccc(-c3c(-c4ccc(F)cc4)ncn3C3CCNCC3)n2)cc1 [SB-242719],91%,100%,100%,62%,92%,77%,92%,100%,64%,69%
C[C@@H](Oc1cc(-n2cnc3ccc(OC4CCN(C)CC4)cc32)sc1C(N)=O)c1ccccc1Cl [GSK579289A],60%,100%,93%,92%,71%,44%,100%,64%,29%,95%
Nc1ncnc2occ(-c3ccc(NC(=O)Nc4cc(C(F)(F)F)ccc4F)cc3)c12 [GW770249X],100%,100%,100%,100%,100%,93%,100%,0.9%,100%,100%
CC(C)COC(=O)c1ccc2c(c1)/C(=C/Nc1ccc(S(N)(=O)=O)cc1)C(=O)N2 [GW416981X],100%,42%,100%,100%,0.1%,0.3%,13%,63%,100%,100%
COc1ccc(COc2ccc(Cc3cnc(N)nc3N)cc2OC)cc1 [GW632580X],90%,100%,100%,71%,90%,90%,96%,85%,67%,81%
Cl.O=C(Nc1ccc(Oc2ccc3[nH]c(NC(=O)c4ccccc4)nc3c2)cc1)Nc1cc(C(F)(F)F)ccc1F [GW709042A],97%,100%,100%,94%,100%,100%,100%,49%,100%,100%
COc1cccc(-n2ncc3c(N/N=C/c4ccncc4)ncnc32)c1 [GW784752X],90%,88%,11%,74%,67%,69%,100%,75%,100%,85%
COC(=O)Nc1nc2ccc(Oc3ccc(NC(=O)Nc4cc(C(F)(F)F)ccc4F)cc3)cc2s1.Cl [GW693917A],77%,100%,100%,71%,62%,84%,78%,13%,76%,73%
COc1cc(C)c(N(C)C(=O)CN(C)C)cc1Nc1nc(Nc2cccc(F)c2C(N)=O)c2cc[nH]c2n1 [GSK2219385],90%,100%,100%,100%,72%,80%,100%,100%,82%,62%
COc1ccccc1-c1cc(/C=C2\C(=O)Nc3ncc(Br)cc32)cc(Br)c1O [GW442130X],100%,76%,100%,100%,85%,100%,78%,100%,77%,89%
CCS(=O)(=O)c1ccc(OC)c(Nc2ncc(-c3cccc(OC)c3)o2)c1 [GW580509X],74%,100%,100%,100%,87%,80%,99%,23%,100%,100%
CN1CCN(C(=O)c2ccc(NC(=O)Nc3ccc(N(C)c4ccnc(Nc5ccc(CS(C)(=O)=O)cc5)n4)cc3)cc2)CC1.Cl [GW830263A],15%,4.2%,6.5%,92%,79%,78%,7.6%,1.1%,74%,93%

Structure (SMILES),Percent Control (TXK),Percent Control [1],Percent Control [2],Percent Control (TYRO3),Percent Control (ULK1),Percent Control (ULK2),Percent Control (ULK3),Percent Control (VEGFR2),Percent Control (VPS34),Percent Control (VRK2)
Cl.O=C(O[C@H]1CN[C@H](C#Cc2cc3ncnc(Nc4ccc5c(cnn5Cc5ccccc5)c4)c3s2)C1)N1CCOCC1 [GSK200398A],83%,100%,97%,100%,62%,86%,91%,89%,98%,87%
O=C(Nc1n[nH]c2nc(-c3ccc(O)cc3)c(Br)cc12)C1CC1 [SB-725317],100%,52%,100%,100%,100%,100%,100%,57%,100%,100%
C/C(Nc1ccc(S(N)(=O)=O)cc1)=C1/C(=O)Nc2ccccc21 [GW335962X],100%,77%,100%,100%,62%,52%,83%,1.2%,81%,80%
COc1cc2ncnc(Nc3ccc4c(cnn4Cc4ccccc4)c3)c2cc1OC.Cl [GW282449A],100%,100%,100%,51%,74%,100%,100%,79%,100%,100%
Cl.O=S1CCN(Cc2ccc(-c3ccc4ncnc(Nc5ccc(OCc6ccccc6)c(F)c5)c4c3)o2)CC1 [GW576924A],100%,100%,100%,100%,90%,100%,94%,97%,100%,100%
CCS(=O)(=O)c1ccc(OC)c(Nc2ncc(-c3cccc(F)c3)o2)c1 [GW621970X],42%,100%,100%,73%,88%,95%,100%,2.4%,100%,93%
CN(C)c1cc2c(Nc3ccc4c(cnn4Cc4ccccc4)c3)ncnc2cn1 [GW282974X],89%,100%,100%,100%,–,85%,91%,94%,78%,81%
COc1cc(/C=N/Nc2ncnc3[nH]ncc23)ccc1O [GW578748X],83%,43%,0.2%,99%,48%,43%,6.1%,52%,87%,100%
COc1cc(N2CCN(C(C)C)CC2)ccc1Nc1nc(Nc2ccc(F)cc2C(=O)NC[C@@H](O)CO)c2cc[nH]c2n1 [GSK1392956A],92%,100%,100%,74%,65%,77%,100%,100%,82%,68%
COc1ccc2c(-c3ccnc(Nc4cccc(OC(F)(F)F)c4)n3)cnn2n1 [GW810372X],67%,98%,75%,100%,100%,100%,100%,73%,29%,95%
COc1cc2ncn(-c3cc(O[C@H](C)c4ccccc4Cl)c(C(N)=O)s3)c2cc1OC [GSK237701A],96%,45%,97%,100%,92%,75%,100%,33%,0.3%,80%
Cc1cc(O)cc(C)c1/C=C/c1cncc(C(N)=O)c1 [GW435821X],100%,100%,90%,100%,100%,97%,98%,87%,100%,100%
NS(=O)(=O)c1ccc(N/N=C2\C(=O)Nc3ccc(C(=O)NCCc4c[nH]cn4)cc32)cc1 [GW300660X],100%,81%,84%,100%,38%,37%,65%,79%,86%,100%
CC1=C(C(=O)Nc2ccc3[nH]ncc3c2)C(c2ccc3ccccc3c2)CC(=O)N1 (centres unmarked) [GSK270822A],91%,10%,58%,83%,82%,79%,93%,90%,79%,36%
COc1ccc2cc(-c3c(-c4ccncc4)nc(-c4ccc(S(C)(=O)=O)cc4C)n3C)ccc2c1 [SB-633825],90%,73%,100%,72%,72%,88%,73%,49%,86%,58%
COc1cc(C=NNc2ncnc3c2cnn3-c2ccccc2)ccc1O [GW513184X],100%,47%,8%,100%,100%,100%,67%,95%,100%,100%
NS(=O)(=O)c1ccc(N/N=C2\C(=O)Nc3ccc(C(=O)NCc4ccncc4)cc32)cc1 [GW300657X],100%,70%,31%,80%,15%,26%,31%,84%,71%,74%
COc1ccc2[nH]c3c4[nH]c5ccc(OC)cc5c4c4c(c3c2c1)C(=O)NC4=O [GW296115X],100%,87%,84%,71%,100%,87%,43%,59%,80%,98%
O=C1Nc2ccc(C(=O)c3ccco3)cc2C1=Cc1cc(Cl)c(O)c(Cl)c1 [GW406108X],100%,35%,41%,86%,–,71%,60%,78%,11%,74%
NS(=O)(=O)c1ccc(Nc2ncc(-c3ccccc3)o2)cc1 [GW572399X],100%,100%,100%,100%,100%,91%,88%,22%,100%,100%
